What follows are sequences tested against FBXL3 (assay: pooled miR-30 sensor sort-seq; sequence = guide strand). Conditions: shRNA.
Sequence TTGCTTGAAATTAAGGTGCTAT has a sensor-assay potency score (higher = more potent) of 0.353.
TACTTGGAGAATAATGTCCTGA showed a sensor-assay potency score (higher = more potent) of 0.112.
In the case of TATCACAAGCTGCTTCAGCTGA, the sensor-assay potency score (higher = more potent) is reported as -0.251.
With TTAATTATAATACATTTGCTTG the sensor-assay potency score (higher = more potent) was -1.08.
TATGGAAGTGTGTCTGTCCAGG was tested, and the sensor-assay potency score (higher = more potent) was -0.66.
Work on TACTGGAGTATCATCTATCTTA yielded a sensor-assay potency score (higher = more potent) of -0.0234.
In the case of TAACTCTTCATCAAGTGGCCGT, the sensor-assay potency score (higher = more potent) is reported as -0.249.
TACTCTTCTGAATAGTATGGAA showed a sensor-assay potency score (higher = more potent) of -0.502.
Work on TACATCACTAAGTTCACTTTGG yielded a sensor-assay potency score (higher = more potent) of 0.0732.
TTGCACACACTACTAGTTCAAC gave a sensor-assay potency score (higher = more potent) of -1.05.

What follows are sequences tested against FBXO25 in the same assay as above. Conditions: shRNA.
In the case of TAATCCAACTCCATCCAGGAGA, the sensor-assay potency score (higher = more potent) is reported as -0.761.
ATATCTTGAATTGCACTTGAGA was tested, and the sensor-assay potency score (higher = more potent) was -0.85.
In the case of TGTGTCTCCGTACTGCTCCTTC, the sensor-assay potency score (higher = more potent) is reported as -0.185.
TTGACCACATAATTGAACCTTC gave a sensor-assay potency score (higher = more potent) of 0.213.
For TCTTAATCCAACTCCATCCAGG, the sensor-assay potency score (higher = more potent) was -0.487.
For TTCACTTGCTTAGTCATCTGAA, the sensor-assay potency score (higher = more potent) was 0.836.
For TCTGTCTTAATCCAACTCCATC, the sensor-assay potency score (higher = more potent) was -1.72.
TCACTAAGCATATACAACGTGG showed a sensor-assay potency score (higher = more potent) of -0.518.
With TTCACTAAGCATATACAACGTG the sensor-assay potency score (higher = more potent) was -0.104.
TATTGAATATTTCTCCATCTTC was tested, and the sensor-assay potency score (higher = more potent) was -0.493.
Sequence TTTTTTTCGATGCATATTCATG has a sensor-assay potency score (higher = more potent) of -0.983.
TAGGTCTTGCAGAAGATCTTTG was tested, and the sensor-assay potency score (higher = more potent) was -0.731.

What follows are sequences tested against FBXO27 in the same assay as above. Conditions: shRNA.
For TTTTTTAACGTAGACTTTCAGC, the sensor-assay potency score (higher = more potent) was -0.574.
With TTTTTTTTTAACGTAGACTTTC the sensor-assay potency score (higher = more potent) was -0.903.
TTTTCCTCCACCACCCAGCCGT was tested, and the sensor-assay potency score (higher = more potent) was -0.662.
Work on TTTATCTAGAACAGTCTGGTTG yielded a sensor-assay potency score (higher = more potent) of 0.00929.
For AATTTATCTAGAACAGTCTGGT, the sensor-assay potency score (higher = more potent) was 0.248.
TGTTGCACCATCCACTTTCGGA was tested, and the sensor-assay potency score (higher = more potent) was -0.815.
In the case of TTGATGTTGGAGAACACGTGGG, the sensor-assay potency score (higher = more potent) is reported as -0.501.
TGATATATTATTCTTACTGTTT gave a sensor-assay potency score (higher = more potent) of -0.893.
TTATCTAGAACAGTCTGGTTGG gave a sensor-assay potency score (higher = more potent) of 0.434.
With TTACAGGTCCTTGAGGATCAGG the sensor-assay potency score (higher = more potent) was -1.43.
For TTTAACGTAGACTTTCAGCTGC, the sensor-assay potency score (higher = more potent) was 0.647.
Work on TCTGGTAGTTTCTAGAACCTGA yielded a sensor-assay potency score (higher = more potent) of 0.603.

Each sequence was assayed against FBXO43 in the same assay as above. Conditions: shRNA.
Work on TAACAGAAGAGCTTGCTAGAGG yielded a sensor-assay potency score (higher = more potent) of -0.36.
TAGGCTACAATCATCTTTGGAA gave a sensor-assay potency score (higher = more potent) of 0.408.
In the case of TAATTCTGTTAAGATGTCCAGT, the sensor-assay potency score (higher = more potent) is reported as -0.342.
Sequence AACCTTAACATATTCTTCCTGT has a sensor-assay potency score (higher = more potent) of 0.212.
Work on TTATCTTGAACAACAATTTCAC yielded a sensor-assay potency score (higher = more potent) of 0.0349.
TTGCTTTTCATGAACAGCTCAT gave a sensor-assay potency score (higher = more potent) of -0.219.
Also: reference of the scale not given here.
